Reference: PubChem BioAssay (NCATS)
Inconclusive results are not listed. A call without a number means that no potency is given here. A number with no mark means an inactive call. Activity calls are given as the source filed them. Calls follow the shape of the dose curve; as a rule, active = well fitted cell-killing curve with a large enough effect; inconclusive = small, poorly fitted or top-dose-only effect, or effect the other way; inactive = flat fitted curve, though single readings scatter.

Legend:
Experiment in all cases: Primary qHTS to identify gynecologic anti-cancer compounds using libraries of approved drugs and bioactive compounds (AID 1345084); also: nearly all actives have a fitted effect of over 55% in size
C33A = conditions: Gynecologic cancer cell panel viability, ATPlite luminescence, 48 h; series mostly up to 57.5 µM
Outline: (§1)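 In this quantitative HTS, cell killing is estimated from loss of ATP-dependent luciferase light. Cells see five compound concentrations over a 48 h exposure.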

CAOV3 = conditions: Gynecologic cancer cell panel viability, ATPlite luminescence, 48 h; series mostly up to 57.5 µM
Outline: as §1

CASKI = conditions: Gynecologic cancer cell panel viability, ATPlite luminescence, 48 h; series mostly up to 57.5 µM
Outline: as §1

Es-2 = conditions: Gynecologic cancer cell panel viability, ATPlite luminescence, 48 h; series mostly up to 57.5 µM
Outline: as §1

HeLa = conditions: Gynecologic cancer cell panel viability, ATPlite luminescence, 48 h; series mostly up to 57.5 µM
Outline: as §1

Hek293T = conditions: Gynecologic cancer cell panel viability, ATPlite luminescence, 48 h, control line for the selectivity index; series mostly up to 57.5 µM
Outline: as §1

JEG-3 = conditions: Gynecologic cancer cell panel viability, ATPlite luminescence, 48 h; series mostly up to 57.5 µM
Outline: as §1

OV90 = conditions: Gynecologic cancer cell panel viability, ATPlite luminescence, 48 h; series mostly up to 57.5 µM
Outline: as §1

PA-1 = conditions: Gynecologic cancer cell panel viability, ATPlite luminescence, 48 h; series mostly up to 57.5 µM
Outline: as §1

SKOV3 = conditions: Gynecologic cancer cell panel viability, ATPlite luminescence, 48 h; series mostly up to 57.5 µM
Outline: as §1

Tov-21-G = conditions: Gynecologic cancer cell panel viability, ATPlite luminescence, 48 h; series mostly up to 57.5 µM
Outline: as §1

Tov112D = conditions: Gynecologic cancer cell panel viability, ATPlite luminescence, 48 h; series mostly up to 57.5 µM
Outline: as §1
Potency is read from the fitted curve at half-maximal effect.

| SMILES | Potency (C33A) | Potency (CAOV3) | Potency (CASKI) | Potency (Es-2) | Potency (HeLa) | Potency (Hek293T) | Potency (JEG-3) | Potency (OV90) | Potency (PA-1) | Potency (SKOV3) | Potency (Tov-21-G) | Potency (Tov112D) |
| --- | --- | --- | --- | --- | --- | --- | --- | --- | --- | --- | --- | --- |
| OC1(c2ccccc2)CCNCC1 | inactive | inactive | inactive | inactive | inactive | inactive | inactive | inactive | inactive | inactive | inactive | inactive |
| Cc1oc(-c2ccccc2)nc1CCC(=O)c1ccc(CC2SC(=O)NC2=O)cc1 (stereo not drawn) | inactive | inactive | inactive | inactive | inactive | inactive | inactive | inactive | inactive | inactive | inactive | inactive |
| O=C(O)c1cn(C2CC2)c2cc(Cl)c(F)cc2c1=O | inactive | inactive | inactive | inactive | inactive | inactive | inactive | inactive | inactive | inactive | inactive | inactive |
| COC(=O)c1cc(S(N)(=O)=O)ccc1OC | inactive | inactive | inactive | inactive | inactive | inactive | inactive | inactive | inactive | inactive | inactive | inactive |
| CCCC(CCC)(C(=O)OCC)C(=O)OCC | inactive | inactive | inactive | inactive | inactive | inactive | inactive | inactive | inactive | inactive | inactive | inactive |
| Cc1cnc(NS(=O)(=O)c2ccc(N)cc2)nc1 | inactive | inactive | inactive | inactive | inactive | inactive | inactive | inactive | inactive | inactive | inactive | inactive |
| CN(C)CCN1CCN(c2cccc(Cl)c2)C1=O | inactive | inactive | inactive | inactive | inactive | inactive | inactive | inactive | inactive | inactive | inactive | inactive |
| CCN(CC)CC(=O)Oc1ccc(NC(C)=O)cc1 | inactive | inactive | inactive | inactive | inactive | inactive | inactive | inactive | inactive | inactive | inactive | inactive |
| CC(C)(C)NCC(O)COc1ccccc1OCC1CCCO1 (stereo not drawn) | inactive | inactive | inactive | inactive | inactive | inactive | inactive | inactive | inactive | inactive | inactive | inactive |
| CCOc1ccccc1OCC1CNCCO1 (stereo not drawn) | inactive | inactive | inactive | inactive | inactive | inactive | inactive | inactive | inactive | inactive | inactive | inactive |
| C/C(=C1\CCOC(=O)S1)N(C=O)Cc1cnc(C)nc1N | inactive | inactive | inactive | inactive | inactive | inactive | inactive | inactive | inactive | inactive | inactive | inactive |
| CCN(CC)C(=O)C1CN2CCc3cc(OC)c(OC)cc3C2CC1OC(C)=O (stereo not drawn) | inactive | inactive | inactive | inactive | inactive | inactive | inactive | inactive | inactive | inactive | inactive | inactive |
| CCCCCCCC(=O)[O-].CCCCCCCC(=O)[O-].[Zn+2] | inactive | inactive | inactive | inactive | inactive | inactive | inactive | inactive | inactive | inactive | inactive | inactive |
| CCN(CC)CC(=O)Nc1c(C)cccc1C(=O)OC | inactive | inactive | inactive | inactive | inactive | inactive | inactive | inactive | inactive | inactive | inactive | inactive |
| CCOC(=O)C(=O)CCCCCCl | inactive | inactive | inactive | inactive | inactive | inactive | inactive | inactive | inactive | inactive | inactive | inactive |
| Nc1nc(=O)n([C@@H]2O[C@H](CO)[C@@H](O)[C@@H]2F)cc1I | inactive | inactive | inactive | inactive | inactive | inactive | inactive | inactive | inactive | inactive | inactive | inactive |
| CC(=O)[C@H]1CC[C@H]2[C@@H]3C=CC4=CC(=O)CC[C@@]4(C)[C@@H]3CC[C@]12C | inactive | inactive | inactive | inactive | inactive | inactive | inactive | inactive | inactive | inactive | inactive | inactive |
| CCN1CCN(c2cc(-c3ccc(F)cc3)c3c(n2)CCCCCC3)CC1 | inactive | inactive | inactive | inactive | inactive | inactive | inactive | inactive | inactive | inactive | inactive | inactive |
| Oc1cccc2[nH]ccc12 | inactive | inactive | inactive | inactive | inactive | inactive | inactive | inactive | inactive | inactive | inactive | inactive |
| COc1ccc(/C(C)=C/C(=O)O)c(OC)c1 | inactive | inactive | inactive | inactive | inactive | inactive | inactive | inactive | inactive | inactive | inactive | inactive |

| SMILES | Potency (C33A) | Potency (CAOV3) | Potency (CASKI) | Potency (Es-2) | Potency (HeLa) | Potency (Hek293T) | Potency (JEG-3) | Potency (OV90) | Potency (PA-1) | Potency (SKOV3) | Potency (Tov-21-G) | Potency (Tov112D) |
| --- | --- | --- | --- | --- | --- | --- | --- | --- | --- | --- | --- | --- |
| NS(=O)(=O)c1cc(C(=O)NN2C[C@H]3[C@H]4CCC(C4)[C@H]3C2)ccc1Cl | inactive | inactive | inactive | inactive | inactive | inactive | inactive | inactive | inactive | inactive | inactive | inactive |
| CCC[C@H](N[C@@H](C)C(=O)N1[C@H](C(=O)O)C[C@@H]2CCCC[C@@H]21)C(=O)OCC | inactive | inactive | inactive | inactive | inactive | inactive | inactive | inactive | inactive | inactive | inactive | inactive |
| COc1ccccc1N1CCN(CC(O)COc2cc(OC)c(OC)c(OC)c2)CC1 (stereo not drawn) | inactive | inactive | inactive | inactive | inactive | inactive | inactive | inactive | inactive | inactive | inactive | inactive |
| O=C(O)Cn1cnnn1 | inactive | inactive | inactive | inactive | inactive | inactive | inactive | inactive | inactive | inactive | inactive | inactive |
| CCOC(=O)c1cc(=O)c2c(OCC(COc3cccc4oc(C(=O)OCC)cc(=O)c34)OC(=O)[C@@H](N)CCCCN)cccc2o1 | inactive | inactive | inactive | inactive | inactive | inactive | inactive | inactive | inactive | inactive | inactive | inactive |
| CCOC(=O)C(O)c1ccccc1 (stereo not drawn) | inactive | inactive | inactive | inactive | inactive | inactive | inactive | inactive | inactive | inactive | inactive | inactive |
| c1ccc2c(c1)CCc1ccccc1N2 | inactive | inactive | inactive | inactive | inactive | inactive | inactive | inactive | inactive | 22.4 µM (active) | inactive | inactive |
| O=C(c1cc(O)c(O)c(O)c1)c1ccc(O)c(O)c1O | inactive | inactive | inactive | inactive | inactive | inactive | inactive | inactive | inactive | inactive | inactive | inactive |
| Oc1ccccc1-c1nnco1 | inactive | inactive | inactive | inactive | inactive | inactive | inactive | inactive | inactive | inactive | inactive | inactive |
| CC(C)C[C@@H]1[C@H](c2ccccc2)OC(=O)N1CCCN1CCCCCC1 | inactive | inactive | inactive | inactive | inactive | inactive | inactive | inactive | inactive | inactive | inactive | inactive |
| CC(C)NCCCC1(C(N)=O)c2ccccc2-c2ccccc21 | inactive | inactive | inactive | inactive | inactive | inactive | inactive | inactive | inactive | inactive | inactive | inactive |
| CO/N=C(\C(=O)O)c1csc(NC(=O)CCl)n1 | inactive | inactive | inactive | inactive | inactive | inactive | inactive | inactive | inactive | inactive | inactive | inactive |
| CCn1ccc(NS(=O)(=O)c2ccc(N)cc2)nc1=O | inactive | inactive | inactive | inactive | inactive | inactive | inactive | inactive | inactive | inactive | inactive | inactive |
| Cc1nn(-c2ccccc2)c(C)c1/C=N/N1CCN(Cc2ccccc2)CC1 | inactive | inactive | inactive | inactive | inactive | inactive | inactive | inactive | inactive | inactive | inactive | inactive |
| COc1ccc2c(c1)c(CC(=O)OC/C=C(\C)CC/C=C(\C)CCC=C(C)C)c(C)n2C(=O)c1ccc(Cl)cc1 | inactive | inactive | inactive | inactive | inactive | inactive | inactive | inactive | inactive | inactive | inactive | inactive |
| CCOc1c(N2CCOCC2)cnn(C)c1=O | inactive | inactive | inactive | inactive | inactive | inactive | inactive | inactive | inactive | inactive | inactive | inactive |
| CC(=O)O[C@H]1CC[C@@]2(C)C(=CC[C@@H]3[C@@H]2CC[C@]2(C)C(C(C)=O)=CC[C@@H]32)C1 | inactive | inactive | inactive | inactive | inactive | inactive | inactive | inactive | inactive | inactive | inactive | inactive |
| O=C(O)C(=O)Nc1cccc(-c2nn[nH]n2)c1 | inactive | inactive | inactive | inactive | inactive | inactive | inactive | inactive | inactive | inactive | inactive | inactive |
| OC1(c2ccc(Cl)cc2)CCNCC1 | inactive | inactive | inactive | inactive | inactive | inactive | inactive | inactive | inactive | inactive | inactive | inactive |
